Screening data: PubChem BioAssay, National Center for Advancing Translational Sciences (NCATS)
SMN2 splice up: enhancers of SMN2 splice variant expression; HEK293 SMN2-luciferase splicing reporter, luminescence, 30-36 h; Potency, µM (highest dose often 46.1 µM), most hits filed as activators; 210,000 compounds, 2.8% hits; AID 1458; also: nearly all actives have a fitted effect of over 55% in size
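HEK293 cells carry an SMN2 […]–luciferase reporter in which exon 7 inclusion puts luciferase in frame. Cells were plated 10-12 h before compound addition, then incubated 30-36 h at 37C. ONE-Glo luminescence was read; sodium butyrate at 4.5 mM final served as control.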
p53 reactivation: restores transcriptional activity of mutant p53 | Potency, µM (series often up to 92.2 µM), usual class: activators | H1299 p53-A138V BP100-luciferase reporter, luminescence, 24 h | 320,000 compounds, 0.063% hits | AID 504706; also: nearly all actives have a fitted effect of over 45% in size
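p53-null H1299 cells stably carrying temperature-sensitive p53-A138V and a BP100-luciferase reporter were pinned with compounds (4-point, 1:5 series) and held 24 hrs at 37 deg C. Luminescence was read 10 min after detection reagent.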
FLuc counter: inhibits or activates purified firefly luciferase, miR-21 counter-screen; purified FLuc, Km substrates, luminescence inhibition; Potency, µM (highest dose often 57.5 µM), most hits filed as inhibitors; 360,000 compounds, 6.9% hits; AID 588342; also: nearly all actives have a fitted effect of over 55% in size
Target sequence (P08659 whole entry, looked up): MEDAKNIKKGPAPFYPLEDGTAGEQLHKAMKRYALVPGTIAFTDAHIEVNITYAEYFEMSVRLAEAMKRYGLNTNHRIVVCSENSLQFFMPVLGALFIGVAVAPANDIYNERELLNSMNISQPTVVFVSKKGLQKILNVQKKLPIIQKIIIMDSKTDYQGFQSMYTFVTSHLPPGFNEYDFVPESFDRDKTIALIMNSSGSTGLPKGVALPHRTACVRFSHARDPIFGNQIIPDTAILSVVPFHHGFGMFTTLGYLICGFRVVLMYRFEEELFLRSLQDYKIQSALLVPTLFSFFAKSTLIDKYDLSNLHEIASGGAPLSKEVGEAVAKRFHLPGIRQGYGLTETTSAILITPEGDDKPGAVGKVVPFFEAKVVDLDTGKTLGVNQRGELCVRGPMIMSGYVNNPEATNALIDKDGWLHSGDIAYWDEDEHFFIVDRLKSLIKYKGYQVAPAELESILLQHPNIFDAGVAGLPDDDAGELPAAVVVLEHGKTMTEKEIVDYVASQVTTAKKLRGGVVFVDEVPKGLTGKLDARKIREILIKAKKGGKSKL
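Biochemical qHTS of compounds, final roughly 60 µM downward over six points, against 10 nM purified firefly luciferase using Km concentrations of substrates (10 uM D-luciferin, 10 uM ATP) in Tris acetate pH 7.5 buffer; luminescence output.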
NPC1 promoter act: NPC1 promoter activation. Huh7 NPC1 promoter luciferase reporter, 24 h. Potency, µM (series often up to 9.22 µM), usual class: activators. 320,000 compounds, 2.4% hits; also: nearly all actives have a fitted effect of over 60% in size
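In 1536-well qHTS, Huh7 cells harboring an NPC1 promoter–luciferase construct received compound for 24 h; activation was quantified by luminescence following luciferase reagent addition.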
ELG1 genotoxic: genotoxicity induction in ELG1-luciferase HEK293T cells | HEK293T ELG1-luciferase reporter, luminescence, 16 h | AID 504466 | Potency, µM (doses to about 46 µM), actives largely listed as activators | 330,000 compounds, 1.3% hits; also: nearly all actives have a fitted effect of over 60% in size
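HEK293T cells expressing luciferase-tagged ELG1 were treated with compound or DMSO for 16 hr at 37°C. Luciferase activity was then read after 30 min with ONE-Glo at room temperature; rising signal flags genetic stress.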
Rab9 promoter act: activates the Rab9 promoter; Huh7 Rab9 promoter-luciferase reporter, luminescence, 24 h; Potency, µM (highest dose often 9.22 µM), most hits filed as activators; 320,000 compounds, 2.8% hits; also: nearly all actives have a fitted effect of over 60% in size
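Cell-based reporter: Huh7 stable for Rab9 promoter-driven luciferase, plated in reduced-serum medium with 10% FBS at 1500 cells/well, compound-treated 24 h at 37 °C, luminescence read after 10 min reagent.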
Each line names hits and unclear results; the compound was inactive in the other large screens. In the library only some 7.4% were active in any assay of this set; here they are far more common. Calls follow the shape of the dose curve; as a rule, active = well fitted curve in the direction sought with a large enough effect; inconclusive = small, poorly fitted or top-dose-only effect, or another doubt; inactive = no such curve, though single readings can be large; an effect the other way counts as inactive or inconclusive.

O=C1OC(C(=O)Nc2ccccc2)Cc2ccccc21 (centres undefined)	p53 reactivation inconclusive, FLuc counter 17µM, Rab9 promoter act inconclusive
O=C(/C=C/c1ccc(Cl)cc1Cl)Nc1cccc(S(=O)(=O)NC2=NCCCCC2)c1	p53 reactivation inconclusive, FLuc counter 2.4µM
Cc1ccc(OCc2ccc(Br)cc2)c([N+](=O)[O-])n1	SMN2 splice up 10µM, FLuc counter 5.36µM, NPC1 promoter act 2.24µM, ELG1 genotoxic 7.3µM, Rab9 promoter act 1µM
COc1ccc(C(=O)C2CCCN(C(=O)CCc3ccccn3)C2)c(C)c1 (centres undefined)	none (no result: SMN2 splice up)
Cc1ccc(-c2ccc(OCC(=O)N3CCOCC3)cc2)cc1	FLuc counter 19µM, ELG1 genotoxic inconclusive
CC(C)(C)c1ccc(C(=O)Nc2ccc(F)cc2)s1	p53 reactivation inconclusive, FLuc counter 1.2µM, NPC1 promoter act 0.71µM, ELG1 genotoxic 2.9µM, Rab9 promoter act 0.63µM (no result: SMN2 splice up)
Cc1cc(N2CCN(C(=O)c3ccco3)CC2)n2ncc(-c3ccccc3)c2n1	FLuc counter 12µM, NPC1 promoter act inconclusive, Rab9 promoter act 3.5µM
CCN(CC)c1ccc(/C=N/Nc2ccccc2)c(O)c1	p53 reactivation inconclusive, FLuc counter 21µM
COc1cc(/C=C2\CCc3c2nc2ccccc2c3C(=O)O)cc(OC)c1OC	FLuc counter 0.849µM, NPC1 promoter act 2µM, ELG1 genotoxic 23.1µM, Rab9 promoter act 3.55µM (no result: SMN2 splice up)
CCOC(=O)CN(C(=O)CNC(=O)c1cccs1)C(C(=O)NC1CCCC1)c1ccncc1 (centres undefined)	none
CCN(CC)c1ccc(C=Nc2ccccc2)c(O)c1	FLuc counter 4.3µM
Cc1ccc(/C=C2/Sc3ccc(C(=O)N4CCN(c5ccccn5)CC4)cc3NC2=O)cc1	FLuc counter 13µM (no result: SMN2 splice up)
CC1CCC(NC(=O)Nc2cccs2)CC1 (centres undefined)	FLuc counter 15µM, ELG1 genotoxic inconclusive, Rab9 promoter act inconclusive
CCc1ccc(Nc2nnc(SCC(=O)Nc3cccnc3Cl)s2)cc1	FLuc counter 1.3µM (no result: SMN2 splice up)
Cc1cccc(N2CCN(c3ncnc4c3nc3n4CCCCC3)CC2C)c1 (centres undefined)	none (no result: SMN2 splice up, p53 reactivation, NPC1 promoter act, ELG1 genotoxic, Rab9 promoter act)
Cc1cccc(-c2nc3c(cnn3-c3ccccc3)c(=O)n2-c2ccc(Br)cc2)c1	none (no result: p53 reactivation, NPC1 promoter act, ELG1 genotoxic, Rab9 promoter act)
COc1ccc2c(c1[N+](=O)[O-])CCC/C2=N/OC(=O)c1cccc2ccccc12	none
COC(=O)c1ccc(NC(=O)CCc2c(C)nc3c(c(C)nn3C(C)(C)C)c2C)cc1	none (no result: p53 reactivation, NPC1 promoter act, ELG1 genotoxic, Rab9 promoter act)
O=C(CCCN1C(=O)S/C(=C\C=C\c2ccccc2)C1=O)Nc1ccc(C(=O)O)cc1	p53 reactivation inconclusive, FLuc counter 21µM, NPC1 promoter act inconclusive, Rab9 promoter act inconclusive (no result: SMN2 splice up)
O=C(CN1C(=O)S/C(=C\c2ccc(C(=O)O)cc2)C1=O)Nc1ccccc1	none (no result: SMN2 splice up)
CCc1ccc(CNC(=O)c2cnc3c(C)cccn3c2=O)cc1	none (no result: SMN2 splice up, p53 reactivation, NPC1 promoter act, ELG1 genotoxic, Rab9 promoter act)
COc1cccc2oc3cc(C#CC4(O)CCCCC4)ccc3c(=O)c12	FLuc counter 0.601µM, NPC1 promoter act 0.355µM, ELG1 genotoxic 0.411µM, Rab9 promoter act 0.355µM (no result: SMN2 splice up)
Cc1cc(C)n(-c2nc(NCCCO)c3c4c(sc3n2)CCCC4)n1	p53 reactivation inconclusive, FLuc counter 21µM
Cc1nn(-c2ccccc2)c2sc(C(=O)N3CCOCC3)cc12	SMN2 splice up 11µM, p53 reactivation inconclusive, FLuc counter 11µM, NPC1 promoter act inconclusive, ELG1 genotoxic inconclusive, Rab9 promoter act 3.5µM
CC(/C=N/NC(=O)c1sc(N)nc1C)=C\c1ccccc1	SMN2 splice up inconclusive, FLuc counter inconclusive, NPC1 promoter act inconclusive, ELG1 genotoxic inconclusive, Rab9 promoter act inconclusive
CC1CCN(C(=S)NCCc2ccccc2)CC1	p53 reactivation inconclusive, FLuc counter 11µM, NPC1 promoter act 3.5µM, ELG1 genotoxic 7.3µM, Rab9 promoter act 2µM
O=C(NCCc1cnc[nH]1)c1ccc(-c2ccccc2)cc1	FLuc counter inconclusive (no result: SMN2 splice up)
CN(C)S(=O)(=O)c1cccc(NC(=O)c2ccc(N3CCCC3=O)cc2)c1	none (no result: SMN2 splice up, FLuc counter, NPC1 promoter act, Rab9 promoter act)
